# Data taken from PubChem BioAssay AID588448 (NMMLSC, 2011).
# The source made the active and inactive calls.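 The calls were made as follows: active = half-maximal concentration under 30 µM, fit with over 36% top-dose inhibition and error below a fifth of it; inactive = the rest.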
# Target: Integrin alpha-4 (Homo sapiens) (UniProt P13612)
# Assay: VLA-4 pocket occupancy via HUTS-21 epitope – U937 cells, powder samples, set 2, SAR follow-up (AID 588448)
# Settings: HUTS-21 LIBS mAb binding, flow cytometry; series mostly up to 66.7 µM
# Sequence of Integrin alpha-4 (Homo sapiens) (P13612 whole entry, looked up): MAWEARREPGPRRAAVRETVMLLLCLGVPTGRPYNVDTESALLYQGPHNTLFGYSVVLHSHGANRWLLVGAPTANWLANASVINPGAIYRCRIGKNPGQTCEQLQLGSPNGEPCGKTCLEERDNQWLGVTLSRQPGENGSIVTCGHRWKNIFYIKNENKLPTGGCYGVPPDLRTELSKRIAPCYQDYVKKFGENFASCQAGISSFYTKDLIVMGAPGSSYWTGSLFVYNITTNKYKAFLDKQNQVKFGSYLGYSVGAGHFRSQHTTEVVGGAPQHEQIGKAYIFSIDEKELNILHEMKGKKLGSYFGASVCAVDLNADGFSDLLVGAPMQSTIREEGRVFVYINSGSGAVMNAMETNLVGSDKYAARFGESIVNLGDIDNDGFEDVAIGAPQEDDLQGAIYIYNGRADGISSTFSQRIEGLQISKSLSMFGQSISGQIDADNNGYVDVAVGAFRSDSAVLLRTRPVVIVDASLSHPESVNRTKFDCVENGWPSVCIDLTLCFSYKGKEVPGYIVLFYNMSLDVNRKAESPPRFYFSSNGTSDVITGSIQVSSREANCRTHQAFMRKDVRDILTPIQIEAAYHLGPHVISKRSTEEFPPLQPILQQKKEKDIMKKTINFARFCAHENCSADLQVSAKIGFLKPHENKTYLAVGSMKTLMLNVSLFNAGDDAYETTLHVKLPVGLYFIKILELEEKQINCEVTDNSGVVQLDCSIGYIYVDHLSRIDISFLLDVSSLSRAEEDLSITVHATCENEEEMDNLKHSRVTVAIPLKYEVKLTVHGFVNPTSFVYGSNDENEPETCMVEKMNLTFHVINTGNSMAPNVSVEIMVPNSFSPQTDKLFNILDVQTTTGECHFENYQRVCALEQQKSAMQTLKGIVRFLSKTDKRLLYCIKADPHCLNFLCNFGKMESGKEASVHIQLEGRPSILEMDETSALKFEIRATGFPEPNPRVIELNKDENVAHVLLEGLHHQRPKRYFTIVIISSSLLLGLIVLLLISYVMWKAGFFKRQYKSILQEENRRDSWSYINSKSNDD
row,Structure (SMILES),outcome
1,Cc1ccc(-c2nc(CN3C(=O)C4CC=CCC4C3=O)cs2)cc1 (centres undefined),inactive
2,COc1ccccc1Cn1c(C2CC(=O)N(C)C2)nc2ccccc21 (centres undefined),inactive
3,COCCn1c(C2CC(=O)N(c3cccc(C)c3)C2)nc2ccccc21 (centres undefined),inactive
4,COc1ccccc1N1CCN(CC(=O)c2ccc(F)cc2)CC1,inactive
5,Cc1ccc(C)n1-c1ccc(C(=O)N(C)Cc2ccco2)cc1,inactive
6,Cc1cc(C(=O)N2CCCC2c2ccc3c(c2)OCCO3)sc1C (centres undefined),inactive
7,CC(=O)N(C)Cc1nc2ccccc2n1CCOc1ccc(C)cc1,inactive
8,CCn1c(C2CC(=O)N(CCc3ccccc3)C2)nc2ccccc21 (centres undefined),inactive
9,CCOCCn1c(C2CC(=O)N(c3ccccc3)C2)nc2ccccc21 (centres undefined),inactive
10,CCN1CC(c2nc3ccccc3n2Cc2ccccc2)CC1=O (centres undefined),inactive
11,CCOc1ccccc1N1CC(c2nc3ccccc3n2C)CC1=O (centres undefined),inactive
12,Cc1nc2ccccc2n1CCc1noc(COc2ccccc2)n1,inactive
13,O=C1C2CC=CCC2C(=O)N1Cc1csc(Cc2ccccc2)n1 (centres undefined),inactive
14,Cn1cc(C(=O)N2CCCC2c2nc3ccccc3s2)cn1 (centres undefined),inactive
15,COCCn1c(C2CC(=O)N(c3ccccc3C)C2)nc2ccccc21 (centres undefined),inactive
16,CCn1c(C2CC(=O)N(c3ccccc3OC)C2)nc2ccccc21 (centres undefined),inactive
17,CCN1CC(c2nc3ccccc3n2CCOc2ccccc2)CC1=O (centres undefined),inactive
18,O=C(c1ccc(OCCN2CCCCC2)cc1)c1c(-c2ccc(O)cc2)sc2cc(O)ccc12,inactive
19,COc1cc(OCc2ccccc2)ccc1CN1CCN(C)CC1,inactive
20,COCCn1c(C2CC(=O)N(Cc3ccco3)C2)nc2ccccc21 (centres undefined),inactive
21,CSc1ccccc1OCc1cc(C(=O)N2CCCC2)no1,inactive
22,COCC(=O)N1CCC2(CCCN(CCc3ccccc3)C2=O)C1 (centres undefined),inactive
23,CN(Cc1ccco1)C(=O)c1ccc(-n2cnc3ccccc32)cc1,inactive
24,COc1ccc(-c2nn(Cc3ccccc3)cc2C(=O)N2CCC2)cc1,inactive
25,Cc1nc(C)c(C(=O)N2CCCC2c2nc3ccccc3s2)s1 (centres undefined),inactive
26,Cc1oc(-c2cccs2)nc1CN1C(=O)C2CC=CCC2C1=O (centres undefined),inactive
27,Cc1cc(C(=O)N2CCCC2c2nc3ccccc3s2)on1 (centres undefined),inactive
28,COc1ccc(C2CCCN2C(=O)c2sccc2C)cc1OC (centres undefined),inactive
29,CN1CC(c2nc3ccccc3n2CCOc2ccccc2)CC1=O (centres undefined),inactive
